Nine compounds from PubChem BioAssay (NCATS) can be followed below.

Each structure is given as a SMILES string. Results filed as inconclusive are left out. Activity calls are given as the source filed them. Unless noted, calls come from the whole dose curve; as a rule, active = well fitted curve in the direction sought with a large enough effect; inconclusive = small, poorly fitted or top-dose-only effect, or another doubt; inactive = no such curve, though single readings can be large; an effect the other way counts as inactive or inconclusive.

Test [1] in a line: Cell Viability - Jurkat (AID 426;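 active = dose-dependent loss of cell ATP signal giving a full or clear fitted curve, ranked by lower potency value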;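 note: potency is the fitted concentration of half-maximal effect; cells exposed to compound for 40 hours at 37 °C before ATP read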). Conditions: qHTS. In a few lines:
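Seed 5000 Jurkat E6-1 cells/well; add compound; incubate 40 hr at 37 °C; add CellTiter-Glo; wait 20 min at room temperature; read luminescence. Fit concentration-response with Hill equation for AC50.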

Test [2] in a line: Cell Viability - Hek293 (AID 427;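 active = compounds whose dose-response curve shows a full or clear partial loss of cell viability, called from curve shape rather than a numeric limit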;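 note: potency is the fitted concentration of half-maximal effect; cells exposed to compound for 40 hours at 37 °C before reading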). The note with it: qHTS. Summed up:
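Luminescent ATP content (CellTiter-Glo, 20 min at room temperature) was measured after a 40 hr, 37 °C compound exposure of HEK293 cells. AC50 values came from Hill-equation fits of qHTS concentration-response data normalized to DMSO and 100 uM tamoxifen.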
In general terms: Quantitative high-throughput screening tests each substance at several concentrations.

Test [3] in a line: Cell Viability - NIH 3T3 (AID 541).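 Note: cells exposed to compound for 40 hours; plate controls were DMSO alone for no effect and tamoxifen positive control for full effect; nearly all actives have a fitted effect of over 25% in size.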 The note with it: NIH 3T3 cell viability, qHTS; activity change, negative = cytotoxicity: at 92.2 µM (top of the series). In a few lines: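 AC50 values reflect concentration-dependent loss of intracellular ATP in NIH 3T3 cells after 40 hr treatment in complete culture medium, quantified by luciferase-based luminescence.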
The nature of test [4]: Cell Viability - H-4-II-E (AID 543).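 Note: cells exposed to compound for 40 hours; % is set by controls: 0 for no effect and ±100 for the full control effect; nearly all actives have a fitted effect of over 35% in size.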 Conditions: H-4-II-E rat hepatoma viability; series mostly up to 92.2 µM. In a few lines: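 Here, cytotoxicity is measured in the rat hepatoma line H-4-II-E as loss of intracellular ATP after 40 hr compound treatment, detected by luciferase luminescence.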
Test [5] is described as follows: MultiTox-Fluor Cytotoxicity Assay - LYMP1-001 - Live Cells (AID 947).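 Note: 0% = DMSO only and full inhibition = tetraoctylammonium bromide control.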 Conditions: LYMP1-001 lymphoblastoid cells, live-cell protease fluorescence viability; series mostly up to 92.2 µM.
A short description of test [6]: Cell Viability - LYMP2-004 (AID 966).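 Note: plate controls were DMSO only for no effect and tetraoctylammonium bromide control for full effect; nearly all actives have a fitted effect of over 65% in size.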 Conditions: LYMP2-004 lymphoblastoid cell viability, qHTS; series mostly up to 92.2 µM. In a few lines: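 Acute toxicity is scored as a concentration-dependent drop in intracellular ATP, quantified by luciferase luminescence, in human lymphoblastoid cells exposed to compound for 24 hr. AC50 derives from Hill-equation modelling.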

Test [7] concerns the target Estrogen receptor (Homo sapiens) (UniProt P03372). Nature of the test: qHTS assay for small molecule antagonists of estrogen receptor alpha signaling (AID 588513; active = well fitted curve in the direction sought with a large enough effect in the signal ratio, with a control signal flat, not every such curve was filed as active; the % refers to the signal ratio; note: % is set by controls: 0 for no effect and ±100 for the full control effect). The note with it: ER-alpha-UAS-bla HEK293, beta-lactamase ratio, antagonist mode; series mostly up to 76.9 µM. Summed up:
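ER-alpha-UAS-bla GripTite HEK 293 cells in medium with 2% charcoal/dextran-treated FBS were preincubated 4 h at 37 C, dosed with compound (1:2 titration), stimulated with 0.5nM 17-beta-estradiol for 18 h, then read by CCF4 beta-lactamase fluorescence.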

The target is the same in test [8]. Put plainly: qHTS assay for small molecule agonists of estrogen receptor alpha signaling (AID 588514; calls by dose curve; note: nearly all actives have a fitted effect of over 70% in size; note: potency is the fitted concentration of half-maximal effect;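 for activation: 0% = vehicle only and 100% = reference agonist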). The note with it: ER-alpha-UAS-bla HEK293, beta-lactamase ratio, 18 h; series mostly up to 76.8 µM. In a few lines: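 Reporter-gene assay. […] controls beta-lactamase in HEK 293 GripTite cells; after 18 hrs with compound, CCF4 substrate is added for 2 hrs and fluorescence is read.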

The target in test [9] is Glucocorticoid receptor (Homo sapiens) (UniProt P04150). Nature of the test: qHTS assay for small molecule agonists of glucocorticoid receptor signaling (AID 588532; active = well fitted curve in the direction sought with a large enough effect in the signal ratio, with a control signal flat; the % refers to the signal ratio;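 note: 100% = dexamethasone at 0.1 µM and 0% = DMSO only wells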). The note with it: HeLa MMTV-bla, beta-lactamase ratio, agonist, 18 h; stronger effect = higher value; percent of dexamethasone control, DMSO zero. In a few lines:
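MMTV-bla HeLa beta-lactamase reporter cells in 1% charcoal/dextran FBS medium, compounds up to 92 uM for 18 h at 37 C, CCF4 readout; normalized to 0.1 uM dexamethasone (100%), EC50 and efficacy from Hill fits.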

For test [10] the target is unchanged. Nature of the test: qHTS assay for small molecule antagonists of glucocorticoid receptor signaling (AID 588533; active = well fitted inhibition curve with a large enough effect in the signal ratio, with a control signal flat, not every such curve was filed as active; the % refers to the signal ratio;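 note: cells stimulated with 2 nM dexamethasone as agonist; % is set by controls: 0 for no effect and ±100 for the full control effect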). Conditions: HeLa MMTV-bla, GRE beta-lactamase ratio, antagonist mode, 18 h; series mostly up to 76.8 µM. In a few lines: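 Antagonist-mode qHTS: compound titrations added to GRE-bla HeLa cells, then dexamethasone 2 nM final; 18 h, 37 C. CCF4 FRET fluorescence normalized to dexamethasone and DMSO; IC50 from Hill fit.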

The target in test [11] is Peroxisome proliferator-activated receptor gamma (Homo sapiens) (UniProt P37231). Nature of the test: qHTS assay for small molecule agonists of peroxisome proliferator-activated receptor gamma signaling (AID 588536; active = well fitted curve in the direction sought with a large enough effect in the signal ratio, with a control signal flat, not every such curve was filed as active; the % refers to the signal ratio;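 note: 0% = DMSO basal wells and 100% = rosiglitazone at 2 µM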). The note with it: HEK293 PPARg-UAS-bla, beta-lactamase ratio, 16 h, percent of rosiglitazone response, DMSO as zero; series mostly up to 76.7 µM. Summed up: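 Ratiometric blue/green fluorescence (405 nm excitation; 460 and 530 nm emission) from CCF4-loaded HEK293 reporter cells serves as signal. Exposure to test compounds lasts 16 h at 37 C in medium containing 1% charcoal/dextran-treated serum.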
Peroxisome proliferator-activated receptor gamma (Homo sapiens), sequence (P37231 whole entry, looked up): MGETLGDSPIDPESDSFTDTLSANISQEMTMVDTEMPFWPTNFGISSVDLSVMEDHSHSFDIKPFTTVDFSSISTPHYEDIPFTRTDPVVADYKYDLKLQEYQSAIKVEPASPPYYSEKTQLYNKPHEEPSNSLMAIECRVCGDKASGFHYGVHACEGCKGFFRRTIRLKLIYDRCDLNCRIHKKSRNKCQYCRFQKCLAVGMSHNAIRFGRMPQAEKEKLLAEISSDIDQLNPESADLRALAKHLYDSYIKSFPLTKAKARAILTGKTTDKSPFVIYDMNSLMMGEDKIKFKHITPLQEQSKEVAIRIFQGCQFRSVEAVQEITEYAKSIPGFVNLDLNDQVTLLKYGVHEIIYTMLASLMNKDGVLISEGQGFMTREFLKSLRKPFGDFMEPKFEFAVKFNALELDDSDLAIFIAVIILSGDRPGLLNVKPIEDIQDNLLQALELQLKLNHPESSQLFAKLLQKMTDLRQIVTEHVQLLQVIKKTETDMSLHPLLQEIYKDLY

Test [12] has the same target. Put plainly: qHTS assay for small molecule antagonists of peroxisome proliferator-activated receptor gamma signaling (AID 588537; active = well fitted inhibition curve with a large enough effect in the signal ratio, with a control signal flat, not every such curve was filed as active; the % refers to the signal ratio;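 note: reporter cells co-stimulated with 50 nM rosiglitazone agonist during compound treatment; % of control where 0% means no effect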). The note with it: HEK293 PPARg-UAS-bla, beta-lactamase ratio, antagonist mode; series mostly up to 76.8 µM. Summed up: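 Step one: plate 3000 HEK293 UAS-bla cells per well in medium with 1% stripped serum and hold 6-6.5 h at 37 C. Step two: add compound and 50 nM agonist for 16 h. Step three: CCF4 loading, fluorescence read.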

The nature of test [13]: qHTS assay for small molecule agonists of the antioxidant response element (ARE) signaling pathway measured by Nrf2-dependant transcriptional activity (AID 720636; active = well fitted curve in the direction sought with a large enough effect in the repeat runs; an effect the other way counts as inactive or inconclusive; note: % of control where 0% means no effect). Conditions: ARE-luc HepG2, Nrf2 luciferase reporter, 16 h; series mostly up to 92.4 µM. In a few lines: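 Attachment 6 hr at 37 C, then compound versus DMSO vehicle for 16 hr in ARE-luc HepG2 cells (1% dialyzed FBS); luminescence recorded 30 min after ONE-Glo addition at room temperature.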

Test [14] in a line: qHTS assay for small molecule antagonists of peroxisome proliferator-activated receptor delta signaling (AID 588535; active = well fitted inhibition curve with a large enough effect in the signal ratio, with a control signal flat, not every such curve was filed as active; the % refers to the signal ratio;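 for max response: cells co-treated with a PPAR-delta agonist as stimulator during compound exposure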). The note with it: HEK293T PPARd-UAS-bla, beta-lactamase FRET ratio, 18 h; 460 nm channel. In a few lines: (§1)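 Cells were seeded at 4000 per well in assay medium containing 2% charcoal/dextran FBS and held 5 hrs at 37 C. Compounds were then added for 18 hrs. CCF4 substrate was applied for 2 hrs at room temperature before fluorescence reading.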

Test [15] has as its target Peroxisome proliferator-activated receptor delta (Homo sapiens) (UniProt Q03181). The test is described as above. Conditions: HEK293T PPARd-UAS-bla, beta-lactamase FRET ratio, 18 h; series mostly up to 76.7 µM. In a few lines:
as §1

Test [16] can be described thus: qHTS assay for environmental chemicals that activate the Aryl hydrocarbon Receptor (AhR) signaling pathway (AID 651777). Note: % of control where 0% means no effect; nearly all actives have a fitted effect of over 15% in size. Conditions: 1A2-DRE human hepatoma cells, luciferase, 24 h; activation: stronger effect = higher value. In a few lines:
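Concentration–response screening used 1,200 1A2-DRE cells per well, 24 hr compound exposure (37 C, 5% CO2), and One-Glo luminescence as the AhR-driven CYP1A2 reporter signal.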

Test [17] addresses Retinoic acid receptor RXR-alpha (Homo sapiens) (UniProt P19793). Put plainly: qHTS assay for small molecule agonists of retinoid X receptor alpha signaling (AID 588544; calls by dose curve;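 note: 0% = DMSO basal wells and 100% = reference agonist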). Conditions: HEK293T RXRa-UAS-bla, beta-lactamase reporter, 18 h; series mostly up to 76.7 µM.
Test [18] can be described thus: qHTS assay for small molecule agonists of the antioxidant response element (ARE) signaling pathway (AID 651741; active = well fitted activation curve with a large enough effect in the signal ratio; the % refers to the signal ratio; note: potency is the fitted concentration of half-maximal effect; for activation: % of control where 0% means no effect). Conditions: HepG2 ARE-bla reporter, beta-lactamase FRET ratio, 16 h; series mostly up to 96 µM. Summed up:
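HepG2 ARE-bla cells plated at 2,000 cells/well and incubated 5 h at 37 C/5% CO2 received 23 nL compound in DMSO. After 16 h at 37 C, LiveBLAzer B/G FRET substrate was applied for 2 h at room temperature and fluorescence read.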

Test [19] in a line: qHTS assay for small molecule disruptors of the mitochondrial membrane potential - 5 hr assay (AID 651755; calls by dose curve; note: nearly all actives have a fitted effect of over 40% in size; note: potency is the fitted concentration of half-maximal effect). The note with it: JC-1-type ratio dye; series mostly up to 92.2 µM. Summed up:
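HepG2 cells (2,000/well), attached overnight, exposed to compound 5 hr at 37C, then Mito-MPS dye 30 min. Fluorescence read for monomers (490/535 nm) and aggregates (540/590 nm).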

The nature of test [20]: Cell Viability - BJ (AID 421; calls by dose curve;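 note: potency is the fitted concentration of half-maximal effect; cells exposed to compound for 40 hours at 37 °C before readout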). The note with it: BJ fibroblast viability, qHTS. Summed up:
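Cytotoxicity as drop in intracellular ATP (CellTiter-Glo, 20 min RT) after 40 hr compound exposure of BJ fibroblasts at 37 °C. Titrations scaled between DMSO and 100 uM tamoxifen, Hill-fitted for AC50.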

Glucocorticoid receptor (Homo sapiens), sequence (P04150 whole entry, looked up): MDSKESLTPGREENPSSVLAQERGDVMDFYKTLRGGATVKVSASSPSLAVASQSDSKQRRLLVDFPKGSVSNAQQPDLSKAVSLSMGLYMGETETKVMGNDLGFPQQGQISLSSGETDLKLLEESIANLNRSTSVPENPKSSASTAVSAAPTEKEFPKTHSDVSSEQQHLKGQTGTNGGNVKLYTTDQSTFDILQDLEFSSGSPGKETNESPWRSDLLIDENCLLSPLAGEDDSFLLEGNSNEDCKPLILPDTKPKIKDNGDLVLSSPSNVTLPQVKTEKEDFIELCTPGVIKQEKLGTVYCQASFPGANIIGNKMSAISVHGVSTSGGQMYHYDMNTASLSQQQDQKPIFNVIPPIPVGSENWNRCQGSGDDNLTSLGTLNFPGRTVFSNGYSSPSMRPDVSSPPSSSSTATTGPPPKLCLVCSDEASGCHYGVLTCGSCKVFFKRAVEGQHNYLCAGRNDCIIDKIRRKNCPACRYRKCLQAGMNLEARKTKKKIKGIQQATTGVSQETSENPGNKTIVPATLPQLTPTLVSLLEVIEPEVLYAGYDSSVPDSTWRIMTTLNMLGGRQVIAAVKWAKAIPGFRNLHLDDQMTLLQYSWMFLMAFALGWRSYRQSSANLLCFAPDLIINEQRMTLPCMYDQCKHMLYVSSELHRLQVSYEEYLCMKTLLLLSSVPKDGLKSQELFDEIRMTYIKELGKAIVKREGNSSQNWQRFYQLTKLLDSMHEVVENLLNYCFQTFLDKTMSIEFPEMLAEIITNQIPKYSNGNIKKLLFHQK
Estrogen receptor (Homo sapiens), sequence (P03372 whole entry, looked up): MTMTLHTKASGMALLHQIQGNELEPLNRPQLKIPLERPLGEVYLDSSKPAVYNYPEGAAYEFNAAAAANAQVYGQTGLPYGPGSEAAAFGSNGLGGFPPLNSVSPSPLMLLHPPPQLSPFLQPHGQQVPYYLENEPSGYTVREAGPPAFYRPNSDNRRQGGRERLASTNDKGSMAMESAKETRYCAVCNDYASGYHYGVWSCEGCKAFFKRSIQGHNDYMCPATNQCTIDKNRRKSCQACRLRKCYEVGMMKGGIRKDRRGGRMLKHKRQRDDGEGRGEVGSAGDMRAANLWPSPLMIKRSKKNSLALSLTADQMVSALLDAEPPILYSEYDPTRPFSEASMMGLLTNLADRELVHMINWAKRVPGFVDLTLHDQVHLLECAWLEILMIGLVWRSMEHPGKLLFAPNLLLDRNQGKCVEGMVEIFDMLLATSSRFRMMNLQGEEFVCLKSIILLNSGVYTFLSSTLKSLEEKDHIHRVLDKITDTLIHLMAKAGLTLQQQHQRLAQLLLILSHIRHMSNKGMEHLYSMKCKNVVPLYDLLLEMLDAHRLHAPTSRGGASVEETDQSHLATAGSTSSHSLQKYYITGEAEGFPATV
Peroxisome proliferator-activated receptor delta (Homo sapiens), sequence (Q03181 whole entry, looked up): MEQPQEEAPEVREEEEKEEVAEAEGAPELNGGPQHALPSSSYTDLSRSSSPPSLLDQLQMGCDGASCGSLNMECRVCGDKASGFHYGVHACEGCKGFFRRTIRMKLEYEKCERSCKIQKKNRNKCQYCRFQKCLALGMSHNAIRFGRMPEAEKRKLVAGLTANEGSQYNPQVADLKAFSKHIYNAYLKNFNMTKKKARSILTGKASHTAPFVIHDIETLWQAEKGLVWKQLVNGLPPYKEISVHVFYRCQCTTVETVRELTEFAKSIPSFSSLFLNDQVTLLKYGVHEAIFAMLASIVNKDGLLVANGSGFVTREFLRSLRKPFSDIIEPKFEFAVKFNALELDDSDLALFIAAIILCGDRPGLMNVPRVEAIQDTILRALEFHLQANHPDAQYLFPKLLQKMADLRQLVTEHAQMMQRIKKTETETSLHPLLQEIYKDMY
Retinoic acid receptor RXR-alpha (Homo sapiens), sequence (P19793 whole entry, looked up): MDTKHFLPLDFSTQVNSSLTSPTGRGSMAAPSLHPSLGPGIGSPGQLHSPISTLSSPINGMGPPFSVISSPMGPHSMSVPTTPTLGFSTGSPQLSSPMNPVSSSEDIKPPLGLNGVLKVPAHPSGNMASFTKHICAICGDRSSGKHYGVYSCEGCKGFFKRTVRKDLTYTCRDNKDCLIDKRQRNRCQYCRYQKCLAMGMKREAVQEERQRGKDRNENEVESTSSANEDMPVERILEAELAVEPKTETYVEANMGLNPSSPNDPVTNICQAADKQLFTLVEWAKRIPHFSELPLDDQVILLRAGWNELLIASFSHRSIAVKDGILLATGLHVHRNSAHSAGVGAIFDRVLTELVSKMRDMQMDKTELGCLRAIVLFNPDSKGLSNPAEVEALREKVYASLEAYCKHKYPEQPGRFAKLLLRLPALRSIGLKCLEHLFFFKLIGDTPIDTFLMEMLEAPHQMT

As for `CCCBr`, the Potency is > 92 µM (inactive) in [1], > 92 µM (inactive) in test [2] and 0.355 µM (active) in test [8]. Besides, the Potency result in [3], in test [4], in test [6], in [7], in test [12] and in [13] was “inactive” each time. Further, the outcome in [5], in test [10] and in test [11] was inactive. Moreover, the activation in test [9] is -1.9% (inactive).
Take `Cc1ccccc1[N+](=O)[O-]`: the Potency in test [1] and in [2] was > 92 µM (inactive) in each case. Moreover, the Potency entry in test [4], in test [6], in test [7], in test [8], in test [12] and in [13] was “inactive” each time. Moreover, the activation in test [9] is -7.47% (inactive); in test [16], -1.35% (inactive). In addition, the result in [10], in test [15] and in [11] was inactive. Also, in [14], the max response is -51%.
As to `C=CCO`, the Potency in [1] and in test [2] was > 92 µM (inactive) each time. The Potency result in test [3], in test [4], in test [6], in [18], in test [19] and in [13] was “inactive” in each case. In addition, the call in test [5], in test [10], in test [15] and in [17] was inactive. Further, the activation was 3.6% (inactive) in [9] and -0.568% (inactive) in test [16]. In addition, the max response in test [14] stood at 11.9%.
For `ClC(Cl)C(Cl)Cl`, the Potency in test [1] and in [2] was > 92 µM (inactive) in each case. Besides, the Potency result in test [3], in test [4], in [6], in [7], in test [8] and in [18] was “inactive” in each case. In test [13], the Potency entry is “inactive”. In test [9], the activation is 1.52% (inactive). Moreover, the result in test [10] and in [17] was inactive.
With `COc1c(C(C)(C)C)cc([N+](=O)[O-])c(C)c1[N+](=O)[O-]`, the Potency in test [1] was > 92 µM (inactive); in test [2] it was > 92 µM (inactive); in test [8], 7.08 µM (active). Further, the Potency result in test [3], in [6], in [7], in [12], in [18] and in [19] was “inactive” in each case. Also, in test [13], the Potency entry was “inactive”. Besides, the figures for the activation in test [9] and in test [16] were -4.08% (inactive) and 0.103% (inactive), respectively. The result in [10] and in test [11] was inactive.
With `ClC(Br)Br`, the Potency in [1] and in test [2] was > 92 µM (inactive) each time. For the same compound, the outcome in test [5], in [10], in [15], in [11] and in test [17] was inactive. Also, the Potency result in test [6], in test [7], in [8], in [12], in test [19] and in [13] was “inactive” each time. Besides, the max response in test [14] was found to be 2.53%. The activation in test [16] is 0.329% (inactive).
In the case of `Brc1ccc(Oc2ccc(Br)cc2Br)c(Br)c1`, the Potency in test [20] was > 92 µM (inactive). In addition, the Potency entry in test [3], in test [4], in [6], in test [7], in test [8] and in test [12] was “inactive” in each case. In addition, the Potency entry in test [13] was “inactive”. Besides, the activation in test [16] is 7.07% (inactive).
Consider `CC(C)(COCC1CO1)COCC1CO1` (configuration not stated), for which the Potency in [20] is > 92 µM (inactive). Also, in test [3], the activity change, negative = cytotoxicity is -105% (active). Moreover, the Potency result in test [4], in test [6], in [7], in test [8], in test [19] and in test [13] was “inactive” each time. Moreover, the outcome in [5], in test [10] and in test [15] was inactive. In addition, the max response in test [14] is 0.207%. Further, the activation in test [16] is -0.0471% (inactive).
Take `O=[N+]([O-])c1ccc(O)c([N+](=O)[O-])c1`: the Potency was > 92 µM (inactive) in [20], > 92 µM (inactive) in test [2], 66.8 µM (active) in test [18] and 37.6 µM (active) in test [19]. The outcome in test [5], in test [11] and in test [17] was inactive. Also, the Potency entry in test [6], in test [7], in test [12] and in test [13] was “inactive” in each case. In test [16], the activation was 0.436% (inactive).
